Measurements as given in PubChem BioAssay AID1578 (Sanford-Burnham Center for Chemical Genomics, 2009).
Screen size: about 290,000 compounds; about 3,000 (1%) were called active. This is one part of a sample in which actives are shown more often than they occur. Unmarked numbers belong to inactive results. No stated cut-off is given here; in the data, active means inhibition mostly above about 36% (no sharp cut-off); inactive means mostly below about 34%.

assay: inhibition of NOD1-driven NF-kB reporter – cell-based, luminescence, uHTS, primary screen (AID 1578); conditions: NOD1-driven NF-kB luciferase reporter cells, at 4 µM, active compounds read high;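 further: HEK-293T reporter cells stimulated with the NOD1 agonist gamma-tri-DAP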

| SMILES | inhibition |
| --- | --- |
| O=C(O)c1ccccc1-n1cccc1C(=O)O | -9.5% |
| NC(=O)CC(NC(=O)Cc1ccc(Cl)cc1)c1ccc(NC2CCCCC2)c([N+](=O)[O-])c1 (configuration not stated) | -4.6% |
| CCOc1ccc(C(=O)COC(=O)CC)cc1 | -16% |
| CCn1ncc([N+](=O)[O-])c1C(=O)n1nc(C)cc1C | -22.7% |
| CCn1c(SCC(=O)N2CCCc3ccccc32)nc2ccccc2c1=O | -37.5% |
| COc1ccc(O)c(/C=N/NS(=O)(=O)c2ccc(C)cc2)c1 | 1.6% |
| CC1CCN(c2ccc([N+](=O)[O-])cc2C(=O)O)CC1 | -6.6% |
| CCC(=O)Nc1cc2nn(-c3ccccc3)nc2cc1Cl | -22.2% |
| COc1cc(/C=C(/C#N)c2nc(-c3cc4ccccc4oc3=O)cs2)cc([N+](=O)[O-])c1O | 6.6% |
| COc1cccc(C(=O)NC2CCN(CC(=O)Nc3nccs3)CC2)c1 | 7.4% |
| O=c1c2c(nc3cc(-c4ccc(F)cc4)[nH]n13)CCCC2 | -40.5% |
| O/N=C\c1ccccc1Oc1ccc(F)cc1 | 8% |
| CC(=O)Nc1cccc(NC(=O)c2ccc(C(=O)Nc3cccc(NC(C)=O)c3)nc2)c1 | -19.3% |
| Cc1ccc(-n2c(SCC(=O)N3CCCCC3)nc(O)c(Cc3ccccc3)c2=O)cc1 | -18.9% |
| Oc1c(N=Nc2ccc(F)cc2)ccc2ccccc12 | -69.9% |
| CCCS(=O)(=O)N1CCC(C(=O)c2cccc(C(F)(F)F)c2)CC1 | -5.7% |
| Cc1c(/C=N/NC(N)=O)c2ccccn2c1C(=O)c1ccc(F)cc1 | 15.7% |
| CC(C(=O)O/N=C(\N)c1ccccn1)c1ccc([N+](=O)[O-])cc1 (configuration not stated) | -16.2% |
| CCn1nc(C)c(NC(=O)/C=C/c2cnn(C)c2C)c1C | 11% |
| CCCC(=O)Nc1nc2c(s1)COc1ccccc1-2 | 48.7% |
| CCN(CC)S(=O)(=O)c1ccc(-c2ccc(S(=O)(=O)N(CC)CC)cc2)cc1 | 39.7% |

| SMILES | inhibition |
| --- | --- |
| Cc1[nH]c2ccccc2c1C(=O)/C=C\c1ccccc1Cl | -16.5% |
| Cc1cccc2c(=O)cc(C(F)(F)F)[nH]c12 | 1.3% |
| CC(=O)/C(C#N)=C1\NC(=O)C(Cc2ccccc2Cl)S1 (configuration not stated) | 14.5% |
| Cc1cccc(-n2cc(-c3ccccc3)c3c(N4CCOCC4)ncnc32)c1 | 56.2% (active) |
| CN(C)Cc1ccc(F)cc1Sc1ccc(Cl)cc1Cl | -13.9% |
| O=C(OCC(=O)c1cccs1)c1ccccc1 | 2.3% |
| C=CCN=C(NC#N)SCC(=O)NC(C)(C)C | 1.5% |
| O=C(/C=C/c1cccc(O)c1)c1cccnc1 | -20.2% |
| C(=C1/CCCC2=C1Nc1ncnn1C2c1ccccc1)/c1ccccc1 (configuration not stated) | 3.1% |
| CCOc1ccc(NC(=S)Nc2ccc(F)cc2)cc1 | 2.3% |
| Cc1cc(C(=O)COC(=O)c2ccccc2O)c(C)n1Cc1cccs1 | 99.2% (active) |
| Cn1c(=O)c(C(=O)Nc2cnccn2)c(O)c2ccccc21 | -52.8% |
| NC1=NC(=O)/C(=C\c2cccnc2)S1 | 53.6% (active) |
| CC(C(=O)Nc1ccc2c(c1)OCO2)N(c1ccc(Cl)cc1)S(C)(=O)=O (configuration not stated) | -9.6% |
| Cc1ccc(S(=O)(=O)NNC(=O)c2ccc(O)cc2)cc1 | -14.1% |
| COc1cc(C2NC(=S)NC(C)=C2C(=O)Nc2ccc(C)cc2)ccc1O (configuration not stated) | -50% |
| COc1cc(C2NC(=O)NC(C)=C2C(C)=O)ccc1O (configuration not stated) | 7.8% |
| O=c1[nH]ncc2c3ccccc3n(Cc3ccc(F)cc3)c12 | -2.2% |
| c1ccc(-n2ncc3c(N4CCCCC4)ncnc32)cc1 | 61.4% (active) |
| CC(C)(C)C1CCC(=O)N(CCSc2ccccc2)CC1 (configuration not stated) | -65% |
| Cc1cc(C(=O)COC(=O)CN(C)S(=O)(=O)c2ccc(Cl)cc2)c(C)n1CC1CCCO1 (configuration not stated) | -12.3% |

| SMILES | inhibition |
| --- | --- |
| O=C(NC(=S)Nc1nc(-c2cccc([N+](=O)[O-])c2)cs1)c1cc(Cl)ccc1Cl | 13.4% |
| COC(=O)CSc1nnc(CNC(=O)c2cccs2)n1-c1cccc(C)c1 | -22.2% |
| CC1CCCC(NC(=O)Cc2ccc(Br)cc2)C1C (configuration not stated) | -21.4% |
| CCOc1cc(/C=N\Nc2ncc(F)c(N3CCOCC3)n2)ccc1Oc1nc(Cl)ncc1F | 19.9% |
| Cc1c(C)[n+](=O)c2c(n1[O-])C(Br)CCC2Br (configuration not stated) | -7.3% |
| Cc1csc(NC(=O)c2cc3c(s2)CCC3)n1 | 5.9% |
| c1ccc(Cc2nnc3sc(C4COc5ccccc5O4)nn23)cc1 (configuration not stated) | 107% (active) |
| O=C1N=C2N(CCN3CCCCC3)c3ccccc3N2/C1=C\c1ccc([N+](=O)[O-])o1 | 84.9% (active) |
| CCOc1ccc(/C(O)=C2/C(=O)C(=O)N(c3ncccn3)C2c2ccccc2)cc1 (configuration not stated) | 91.5% (active) |
| CCNC(=S)N(Cc1cc2cc(C)c(C)cc2[nH]c1=O)C1CCCC1 | -35% |
| Cc1cccc(NC(=O)Cn2c(O)c(N=NC(N)=S)c3ccccc32)c1 | -3.4% |
| COc1cc(O)cc(O)c1C(=O)/C=C/c1ccccc1 | 49.8% (active) |
| COc1ccc(/C=N/NC(=O)CCn2nnc3ccccc32)cc1 | -3.7% |
| O=C(CN1CCN(Cc2ccccc2)CC1)Nc1ccc([N+](=O)[O-])cc1C(=O)Nc1ccccc1F | -2.7% |
| COc1ccc(NC(=O)Cn2ncc(Cl)c(Cl)c2=O)cc1S(=O)(=O)N1CCOCC1 | 43.5% |
| CCOC(=O)c1[nH]ncc1CN1CCN(Cc2ccccc2)C(CCO)C1 (configuration not stated) | -20.2% |
| Cc1ccc(C(=O)NC(=S)NNS(=O)(=O)c2ccc(C)cc2)cc1 | -34.4% |
| CN(C)S(=O)(=O)c1cccc(N=C2NN=C(c3ccccc3)CS2)c1 | 26.1% |
| O=C(NCc1ccccn1)c1cccc(NS(=O)(=O)c2cccc(F)c2)c1 | -15.2% |
| Cc1ccc(C(=O)CSc2cc(C)nc(SCC(=O)c3ccccc3)n2)cc1 | 61.4% |
